From PubChem BioAssay
FMDV antiviral = High Throughput Screening for Foot and Mouth Disease Virus Antivirals | AID 1159524, 2015 | 410,000 tested, 1.2% active | Potency, µM (series often up to 57.9 µM), inactives show at the top dose activity change, negative = inhibition, hits mostly inhibitors | FMDV antiviral cell-based qHTS; calls by dose curve; tested in HEK293T cells; further: read-out not given here; potency means the concentration at half of the fitted maximal effect; on the % scale 0 is the no-effect control and ±100 the full control effect; nearly all actives have a fitted effect of over 45% in size
CHX counter = Cycloheximide Counterscreen for Small Molecule Inhibitors of Shiga Toxin | cell reporter, cycloheximide protein synthesis inhibition counterscreen | max response, % | 300,000 tested, 12% active; in the data active means max response mostly above about 13%, no sharp cut-off; inactive means mostly below about 14%; further: read at 38.3 µM for the half of the compounds with a filed dose; 0% is about no effect
Shiga inhibitor = A qHTS for Small Molecule Inhibitors of Shiga Toxin. 290,000 tested, 9.2% active. Vero cells, Shiga toxin protein synthesis inhibition reporter. AID 2315, 2010. inhibition, % at 38.7 µM; in the data active means inhibition mostly above about 28%, no sharp cut-off; inactive means mostly below about 43%; further: 0% is about no effect
Sm TGR inh = qHTS Assay for the Inhibitors of Schistosoma Mansoni Peroxiredoxins | purified TGR, DTNB reduction, TNB absorbance 405 nm | 360,000 tested, 3% active | Potency, µM (series often up to 114 µM), for the others: top-dose activity change, negative = inhibition, hits mostly inhibitors | Schistosoma mansoni thioredoxin glutathione reductase (TGR), Q962Y6; active means well fitted inhibition curve with a large enough effect; inconclusive means small, poorly fitted or top-dose-only effect; inactive means no such curve, though single readings can be large or run the other way; further: potency means the concentration at half of the fitted maximal effect; on the % scale 0 is the no-effect control and ±100 the full control effect; nearly all actives have a fitted effect of over 60% in size
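First, TGR (20 nM dispensed) and NADPH were mixed with compound. Second, a 15 min room-temperature incubation followed. Third, further NADPH and then DTNB were added to start the reaction. Finally, TNB absorbance was monitored kinetically.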
Starred values were filed as active, the others as inactive; ? = inconclusive; nt = no result shown; + = active, no number. Hits are enriched below; roughly 12% of the tested compounds scored in any of these assays.

SMILES	FMDV antiviral	CHX counter	Shiga inhibitor	Sm TGR inh
COc1ccc2[nH]c(C)c(CCNC(=S)Nc3ccccc3C)c2c1	12%	-3	-15	-13%
Cn1/c(=N/NC(=O)c2ccccc2Br)sc2ccccc21	28%	36*	87*	4%
CCCCOc1ccc(-n2nc(C)cc2C)nn1	18%	29*	55*	-24%
Cn1c(/C(C#N)=C/C2CC=CCC2)nc2ccccc21 (stereo not given)	nt	9	-7	1%
COc1ccc2[nH]c(-c3ccc(F)cc3F)cc(=O)c2c1	nt	26*	+	nt
Cc1ccc(-c2nc3nc(C)cc(N4CCN(c5cccc(C)c5C)CC4)n3n2)cc1	14%	nt	nt	56µM*
CCCOc1ccc(C2C(=O)N(C3CCCCCC3)CC(=O)N2CCC2=CCCCC2)cc1OC (stereo not given)	0%	nt	nt	-5%
CN(Cc1cccc2ncccc12)C(=O)c1cnn(-c2ncc3c(n2)-c2ccccc2CC3)c1C1CC1	28µM*	nt	nt	nt
O=C(CCSCc1cnn(-c2ccccc2)c1-n1cccc1)NCc1ccccc1F	-6%	nt	nt	-11%
O=[N+]([O-])c1cccnc1N1CCCCC1	9%	-1	-6	0%
Cc1c(-c2nc(-c3ccc4c(c3)OCO4)no2)nnn1-c1ccc(C(C)C)cc1	-5%	nt	nt	8%
O=C(NCC(c1ccc2c(c1)OCO2)N1CCOCC1)c1cccc(Cl)c1 (stereo not given)	-5%	nt	nt	-14%
COc1ccc(NC(=O)COc2ccc3c(c2)OCO3)cc1	16%	8	32	-3%
O=C(CNC(=O)c1ccccc1Cl)OCc1cc(=O)n2ccsc2n1	-22%	nt	nt	6%
Cc1cc(C(=O)NN=C(Cc2ccccc2)Cc2ccccc2)c(C)o1	-5%	29*	84*	-5%
O=C1CC(c2ccc(F)cc2)CC2=C1C(c1ccc([N+](=O)[O-])o1)Nc1ccccc1N2 (stereo not given)	-3%	12*	18	16µM*
O=S(=O)(Nc1ccc(Cl)cc1)c1cccc(S(=O)(=O)c2ccc(Cl)c(Cl)c2)c1	-14%	nt	nt	9%
c1ccc(CC2CCN(c3ncnc4sccc34)CC2)cc1	?	13*	41	0%
COc1cccc(C(=O)Nc2ccc3nc(N4CCN(c5ncccn5)CC4)cc(C)c3c2)c1OC	nt	14*	-2	-2%
COc1ccc(N2CCN(C(=O)CCS(=O)(=O)c3ccc(OC)cc3)CC2)cc1	-11%	-2	6	-15%
C/C(=C\C(=O)c1ccccc1)Nc1ccc2c(c1)OCO2	-10%	37*	50*	-16%
Cc1nc2cccnc2n1-c1cccc(C(=O)N2CCN(c3ccc(Cl)cc3)CC2)c1	13µM*	nt	nt	5%
COc1ccc(N(CC(=O)N2CCc3ccccc3C2)S(=O)(=O)c2ccc(C)cc2)cc1Cl	33%	nt	nt	-3%
CCn1c(CN2CCCCC2)nc2cc(NC(=O)COc3ccc([N+](=O)[O-])cc3)ccc21	?	nt	nt	-2%
Cc1nnc(SCC(=O)Nc2nc(-c3ccc(F)cc3)cs2)[nH]c1=O	20%	21*	45	nt
SMILES	FMDV antiviral	CHX counter	Shiga inhibitor	Sm TGR inh
CN(C)C(=O)CN1CCN(C(=O)CCl)CC1	-19%	-2	-3	45µM*
CCc1ccc(C2CC(=O)Nc3cc4c(cc32)OCO4)cc1 (stereo not given)	-26%	nt	nt	-4%
CC1=CC(c2ccccc2)n2nc(NS(=O)(=O)c3ccc(C)cc3)nc2N1 (stereo not given)	-22%	10	2	35µM*
O=C1c2cccc3cccc(c23)C(=O)N1Cc1cccnc1	-9%	9	-2	24%
Cc1cc(C)n(CC(C)NC(=O)c2cc(COc3ccc(F)c(F)c3)on2)n1 (stereo not given)	49%	19*	28*	-19%
CCOc1ccc(CNC(=O)CCn2c(=O)c3cccn3c3ccc(F)cc32)cc1	14%	nt	nt	-2%
Cn1ccnc1SCC(=O)Nc1ccc(Br)cc1C(F)(F)F	15%	22*	117*	?
CC12CCC(C(=O)N(CSC(=S)N/N=C\c3ccccc3O)C1=O)C2(C)C (stereo not given)	1%	26*	56	20µM*
CCCCCc1ccc(-c2ccc(/C=C/C(=O)O)cc2)nc1	?	44*	55*	-24%
Cc1ccnc2nc(C(=O)NC3=NCCS3)nn12	12%	3	12	0%
NC(=S)N/N=C/c1ccc(/C=N/NC(N)=S)cc1	-16%	-2	1	-6%
COc1ccc(C(C)NC(=O)CN(c2cc(OC)ccc2OC)S(=O)(=O)c2ccccc2)cc1 (stereo not given)	-10%	nt	nt	3%
Cc1cc(Cl)ccc1OCc1nnc2n1CCCCC2	2%	6	21	6%
CCOC(=O)CSc1nc(C)c(C(C)=O)cc1C#N	-13%	18*	100*	-1%
COc1ccc(N/C=C/C(=O)c2ccc3c(c2)OCO3)cc1OC	23%	67*	61*	-29%
C=C[C@H]1CN2CC[C@H]1C[C@H]2[C@H](OC(=O)OCC)c1ccnc2ccc(OC)cc12	-15%	nt	nt	nt
CC(C)(C)c1ccc(C(=O)Nc2nnc(SCC(=O)NCC3CCCO3)s2)cc1 (stereo not given)	?	56*	110*	-13%
CCOc1ccc(CCNC(=O)CCCc2nnc3n(CC)c(=O)c4sccc4n23)cc1	0%	nt	nt	-7%
CN(C(=O)CN1CCN(c2cc(-c3ccc(-c4ccccc4)cc3)ncn2)CC1)c1ccccc1	22µM*	nt	nt	nt
O=C(CN1C(=O)COc2ccc(S(=O)(=O)N3CCCC3)cc21)N1CCN(c2ccccc2)CC1	-16%	nt	nt	5%
O=C(CSc1ncccc1C(=O)O)Nc1ccc2c(c1)OCCO2	-15%	100*	82*	1%
c1ccc(CSc2nccc(-c3ccco3)n2)cc1	47%	nt	nt	nt
NC(=O)CSC1=N/C(=C\c2ccco2)C(=O)N1c1ccc(OC(F)F)cc1	?	16	-3	45µM*
COc1cc2c(cc1OC)/C(=C/c1ccc(Cl)cc1)C(=O)OC2	40µM*	-5	-11	-5%
CSc1nc(-c2ccco2)nn1C(=O)c1ccc(C)cc1	-22%	-2	2	?
SMILES	FMDV antiviral	CHX counter	Shiga inhibitor	Sm TGR inh
Cc1cc(C)c(/C=C/c2onc(C)c2S(=O)(=O)N2CCC(C(=O)NCCc3ccccc3)CC2)c(C)c1	-28%	nt	nt	2%
Cc1cc(C)c(NC(=O)c2nc3ccccc3nc2N2CCCCC2)c(C)c1	?	nt	nt	5%
O=C(O)c1cccc(-c2ccc(/C=N/NC(=O)C3COc4ccccc4O3)o2)c1 (stereo not given)	31%	56*	+	-9%
COc1ccc(/C=N/Nc2nc3ccccc3o2)cc1O	-38%	36*	76	-8%
CCOc1ccc(CNC(=O)C2Cc3ccccc3N2C(=O)CC)cc1 (stereo not given)	-14%	nt	nt	4%
CCOc1cccc(CNCCc2c(C)[nH]c3ccc(OC(F)(F)F)cc23)c1O	14µM*	-7	-14	0%
O=[N+]([O-])c1cc(Cl)c(O)c2ncccc12	-30%	24	23	11µM*
CN(Cc1cnccn1)C(=O)CC1C(=O)NCCN1Cc1ccc(F)cc1Cl (stereo not given)	-29%	5	-31	38%
COc1ccc2[nH]cc(C(=O)CCl)c2c1	28µM*	-7	-7	2.8µM*
CC(C)NC(=O)NC(=O)COC(=O)c1c2c(nc3ccccc13)CCC2	11µM*	-2	-15	-6%
